{
  "source": "the supplement of paper PMC12024529",
  "note": "Values joined by “and” are separate entries in the source; they are usually repeats but may differ in a detail not shown here. Identical values can stand only once.",
  "data": [
    {"tested_on": "HEK293 WT BDD-FVIII-Gluc", "assay": "secreted FVIII-Gluc luciferase Z-score vs DMSO control; higher = more FVIII-Gluc secretion", "conditions": "5 µM", "experimental": "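Natural plant-compound library (480 compounds, ST catalogue IDs) screened on HEK293 cells stably expressing WT BDD-FVIII-Gaussia luciferase fusion at 5 µM. Secreted Gluc activity in the medium is given as a Z-score relative to DMSO controls.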", "values": [
      {"compound": "CO[C@@H]1[C@@H](O[C@@H]2O[C@H](C)[C@@H](O[C@H]3C[C@@](C)(O)[C@@H](OC(=O)CC(C)C)[C@H](C)O3)[C@H](N(C)C)[C@H]2O)[C@@H](CC=O)C[C@@H](C)[C@@H](O)/C=C/C=C/C[C@@H](C)OC(=O)C[C@H]1OC(C)=O", "secreted FVIII-Gluc luciferase Z-score": 0.0728},
      {"compound": "C[C@H](CCC(=O)O)[C@H]1CC[C@H]2[C@@H]3[C@H](O)C[C@@H]4C[C@H](O)CC[C@]4(C)[C@H]3C[C@H](O)[C@]12C", "secreted FVIII-Gluc luciferase Z-score": -0.337},
      {"compound": "C[C@@H]1O[C@@H](OC[C@H]2O[C@@H](Oc3c(-c4cccc(O)c4O)oc4cc(O)cc(O)c4c3=O)[C@H](O)[C@@H](O)[C@@H]2O)[C@H](O)[C@H](O)[C@H]1O", "secreted FVIII-Gluc luciferase Z-score": 1.27},
      {"compound": "COc1cc([C@@H]2Oc3cc(C4Oc5cc(O)cc(O)c5C(=O)[C@H]4O)ccc3O[C@H]2CO)ccc1O", "note": "(stereo partly drawn)", "secreted FVIII-Gluc luciferase Z-score": 0.0424},
      {"compound": "C=CCc1ccc(O)c(OC)c1", "secreted FVIII-Gluc luciferase Z-score": -0.898},
      {"compound": "C=C1C(=O)OC2C[C@@]3(C)CCCC(=C)[C@@H]3CC12", "note": "(stereo partly drawn)", "secreted FVIII-Gluc luciferase Z-score": -0.82},
      {"compound": "COc1cc2oc(-c3ccccc3)cc(=O)c2cc1O", "secreted FVIII-Gluc luciferase Z-score": 0.564},
      {"compound": "CC[C@@H]1[C@H]2CCCCN3[C@H]2[C@H](C[C@H]3[C@@H]2C[C@H](C)C(=O)O2)[C@@H]2[C@H]1OC(=O)[C@H]2C", "secreted FVIII-Gluc luciferase Z-score": -0.0302},
      {"compound": "NC(Cc1c[nH]c2ccccc12)C(=O)NCC(=O)O", "note": "(stereo not drawn)", "secreted FVIII-Gluc luciferase Z-score": -1.06},
      {"compound": "COc1ccc2c(=O)cc(-c3ccccc3)oc2c1O", "secreted FVIII-Gluc luciferase Z-score": 0.609},
      {"compound": "COc1cc(C(=O)OC2CC(C)=CCC3(C)CCC(O)(C(C)C)C23)ccc1O", "note": "(stereo not drawn)", "secreted FVIII-Gluc luciferase Z-score": -0.405},
      {"compound": "Nc1ncnc2c1ncn2[C@H]1C[C@H](O)[C@@H](CO)O1", "secreted FVIII-Gluc luciferase Z-score": 1.23},
      {"compound": "Cc1c(C)c2c(c(C)c1O)CC[C@@](C)(CCC[C@H](C)CCC[C@H](C)CCCC(C)C)O2", "secreted FVIII-Gluc luciferase Z-score": 0.497},
      {"compound": "COC(=O)[C@@H]1C(O)CCC2CN3CCc4c([nH]c5ccccc45)C3CC21", "note": "(stereo partly drawn)", "secreted FVIII-Gluc luciferase Z-score": 0.187},
      {"compound": "CC(C)[C@@H](C)/C=C/[C@@H](C)[C@H]1CC[C@H]2C3=CC=C4C[C@@H](O)CC[C@]4(C)[C@H]3CC[C@]12C", "secreted FVIII-Gluc luciferase Z-score": 0.958},
      {"compound": "COc1cc2c3cc1Oc1c(OC)c(OC)cc4c1[C@@H](Cc1ccc(O)c(c1)Oc1ccc(cc1)C[C@@H]3N(C)CC2)N(C)CC4", "secreted FVIII-Gluc luciferase Z-score": 0.165},
      {"compound": "NC(CC(=O)O)C(=O)O", "note": "(stereo not drawn)", "secreted FVIII-Gluc luciferase Z-score": 0.487},
      {"compound": "O=c1cc(-c2cccc(O)c2O)oc2ccccc12", "secreted FVIII-Gluc luciferase Z-score": -0.852},
      {"compound": "Nc1ncnc2c1ncn2[C@@H]1O[C@H](CO)[C@@H](O)[C@H]1O", "secreted FVIII-Gluc luciferase Z-score": 0.566},
      {"compound": "Cc1c(C(=O)O)c(O)cc2c1C(=O)c1c(O)c([C@H]3O[C@H](CO)[C@@H](O)[C@H](O)[C@H]3O)c(O)c(O)c1C2=O", "secreted FVIII-Gluc luciferase Z-score": "0.527 and 0.738"},
      {"compound": "c1coc(CNc2ncnc3nc[nH]c23)c1", "secreted FVIII-Gluc luciferase Z-score": 0.193},
      {"compound": "C[C@H]1[C@H](C)CC[C@]2(C(=O)O)CC[C@]3(C)C(=CC[C@@H]4[C@@]5(C)CC[C@H](O)C(C)(C)[C@@H]5CC[C@]43C)[C@H]12", "secreted FVIII-Gluc luciferase Z-score": 0.136},
      {"compound": "O=C(O)C(=O)Cc1ccccc1", "secreted FVIII-Gluc luciferase Z-score": 0.46},
      {"compound": "O=c1cc(-c2ccccc2)oc2cc(O)c(O)c(O)c12", "secreted FVIII-Gluc luciferase Z-score": -0.284},
      {"compound": "O=C1C[C@H](c2ccccc2)Oc2cc(O)cc(O)c21", "secreted FVIII-Gluc luciferase Z-score": 0.533},
      {"compound": "NC(Cc1cnc[nH]1)C(=O)O", "note": "(stereo not drawn)", "secreted FVIII-Gluc luciferase Z-score": 0.443},
      {"compound": "C=C1CCC(O)C/C1=C\\C=C1/CCCC2(C)C1CCC2C(C)CCCC(C)C", "note": "(stereo not drawn)", "secreted FVIII-Gluc luciferase Z-score": -1.24},
      {"compound": "OCC1OC(n2cnc3cncnc32)C(O)C1O", "note": "(stereo not drawn)", "secreted FVIII-Gluc luciferase Z-score": -0.247},
      {"compound": "COc1cn(C2OC(CO)C(O)C2O)c(=O)[nH]c1=O", "note": "(stereo not drawn)", "secreted FVIII-Gluc luciferase Z-score": -0.271},
      {"compound": "C=C1CCC2C(C)(CO)C(O)CCC2(C)C1C/C=C1\\C(=O)OCC1O", "note": "(stereo not drawn)", "secreted FVIII-Gluc luciferase Z-score": -1.01},
      {"compound": "COc1cc(CNC(=O)CCCCCCC(C)C)ccc1O", "secreted FVIII-Gluc luciferase Z-score": -0.541},
      {"compound": "O=c1cc(-c2cccc(O)c2)oc2cccc(O)c12", "secreted FVIII-Gluc luciferase Z-score": 0.424},
      {"compound": "CC(C)[C@@H]1CC[C@@H](C)C[C@H]1OC(=O)[C@@H](C)O", "secreted FVIII-Gluc luciferase Z-score": -0.146},
      {"compound": "COc1ccccc1-c1oc2ccccc2c(=O)c1OC", "secreted FVIII-Gluc luciferase Z-score": 1.49},
      {"compound": "Cc1ccc(CC(Cc2nc3ccccc3[nH]2)c2nc3ccccc3[nH]2)cc1", "note": "(stereo not drawn)", "secreted FVIII-Gluc luciferase Z-score": 0.284},
      {"compound": "Nc1ccn([C@@H]2O[C@H](CO)[C@@H](O)[C@H]2O)c(=O)n1", "secreted FVIII-Gluc luciferase Z-score": 1.12},
      {"compound": "COc1cc2c(Cc3c4c5c(cc(OC)c(OC)c5c5c(OC)c(OC)ccc35)CCN4C)c3c4c(cc(OC)c(OC)c4c2cc1OC)CCN3C", "secreted FVIII-Gluc luciferase Z-score": -0.165},
      {"compound": "COc1ccc(-c2cc(=O)c3c(O)cc(O)cc3o2)cc1", "secreted FVIII-Gluc luciferase Z-score": 0.381}
    ]}
  ]
}
